In the library only some 3.7% were active in any assay of this set; here they are far more common.
TGFb SMAD3 inh: TGF-b pathway inhibition | AID 588855 | HepG2 CAGA-GFP TGF-b/SMAD3 reporter, GFP fluorescence, 18 h; TGF-beta stimulated, 500 pg/mL final | Potency, µM (titrated, usually from 46.1 µM), for the others: at the highest dose activity, negative = inhibition, actives largely listed as inhibitors | 410,000 compounds, 1.2% hits; also: % is scaled to controls: 0 for no effect and ±100 for the full control effect; nearly all actives have a fitted effect of over 65% in size
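TGF-beta reporter screen: HEPG2 CAGA-GFP, 1% FBS, 500 pg/mL TGF-beta final, 18 h; per-cell GFP summed per well; curves fitted and categorized by class.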
GLP-1R inv ag: inverse agonists of human GLP-1 receptor | P43220 | HEK293 GLP-1R CRE-luciferase, luminescence, 24 h; GLP-1R form is constitutively active | Potency, µM (series often up to 38.3 µM), inactives show top-dose activity change, negative = inhibition, most hits filed as inhibitors | 410,000 compounds, 1.6% hits; also: % is scaled to controls: 0 for no effect and ±100 for the full control effect; nearly all actives have a fitted effect of over 55% in size
Target sequence (P43220 whole entry, looked up): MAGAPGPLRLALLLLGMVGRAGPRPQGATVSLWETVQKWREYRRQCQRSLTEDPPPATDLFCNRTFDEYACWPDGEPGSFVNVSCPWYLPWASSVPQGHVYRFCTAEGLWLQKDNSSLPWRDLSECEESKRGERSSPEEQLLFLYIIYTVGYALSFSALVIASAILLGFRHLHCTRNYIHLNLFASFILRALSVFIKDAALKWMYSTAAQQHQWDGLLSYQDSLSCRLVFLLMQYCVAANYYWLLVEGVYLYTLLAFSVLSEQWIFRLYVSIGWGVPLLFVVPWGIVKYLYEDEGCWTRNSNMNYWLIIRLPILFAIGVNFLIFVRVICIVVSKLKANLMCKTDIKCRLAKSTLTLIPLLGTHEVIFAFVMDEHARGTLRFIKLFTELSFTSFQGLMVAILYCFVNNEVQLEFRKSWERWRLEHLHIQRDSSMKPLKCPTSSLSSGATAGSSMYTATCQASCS
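Luminescence readout: a drop in cAMP-driven luciferase signal flags inverse agonism at a constitutively active GLP-1R stably expressed in HEK293. Compound exposure lasted 24 hr at 37 deg C, 5% CO2.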
ATXN2 expr inh: reduces ATXN2 reporter expression in HEK-293 cells; Potency, µM (doses to about 57 µM), for inactives: at the top dose activity change, negative = inhibition, most hits filed as inhibitors; 360,000 compounds, 0.72% hits; HEK-293 ATXN2-luciferase reporter, luminescence, 24 h; AID 1745845; also: % is scaled to controls: 0 for no effect and ±100 for the full control effect; nearly all actives have a fitted effect of over 55% in size
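qHTS (up to 57 uM final) was run with 24 h compound exposure of reporter cells at 37 °C. Each well was multiplexed: SteadyGlo luminescence measured ATXN2-luciferase expression after a fluorogenic Gly-Phe-AFC viability readout (25 uM final).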
GLP-1R agonist: activates the human GLP-1 receptor | P43220 | HEK293 GLP-1R CRE-luciferase, luminescence, 4-6 h; cells express a hypersensitive GLP-1R form | AID 624172 | Potency, µM (highest dose often 45.6 µM), without a hit: at the highest dose activation, hits mostly activators | 380,000 compounds, 0.007% hits; also: % of control where 0% means no effect
ATXN viability: reduces viability in counter-screen for ATXN expression inhibitors; S2 cells (HEK-293 line with an ATXN2-luciferase reporter) viability, CellTiter-Fluor protease fluorescence, 24 h; Potency, µM (doses to about 56.7 µM), actives largely listed as cytotoxic; 400,000 compounds, 0.49% hits; also: nearly all actives have a fitted effect of over 40% in size
HepG2 tox: counter-screen for TGF-b inhibitors: cytotoxicity in HepG2 cells; 410,000 compounds, 0.76% hits; HepG2 CAGA-GFP viability, ATP luminescence, 18 h; AID 588856; Potency, µM (titrated, usually from 46.1 µM), for inactives: at the top dose activity change, negative = cytotoxicity, hits mostly cytotoxic
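CellTiter-Glo luminescence gave cytotoxicity after 18 hours at 37 degrees C. The cells were HepG2 CAGA-GFP in 1% FBS DMEM, stimulated with 500 pg/mL TGF-beta after compound addition. %Activity was normalised to no-cell wells (complete cell-killing) and DMSO (no toxicity), and curves were fitted and classified.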
Active calls of the source: *; i = inactive; ? = inconclusive; . = not tested or not shown; [ ] = dose if it differs, or a comment. Calls follow the shape of the dose curve; as a rule, active = well fitted curve in the direction sought with a large enough effect; inconclusive = small, poorly fitted or top-dose-only effect, or another doubt; inactive = no such curve, though single readings can be large; an effect the other way counts as inactive or inconclusive. Potency is read from the fitted curve at half-maximal effect.

SMILES	TGFb SMAD3 inh	GLP-1R inv ag	ATXN2 expr inh	GLP-1R agonist	ATXN viability	HepG2 tox
Cc1ccc(-c2ccc(C3C(C#N)=C(N)Oc4n[nH]c(C)c43)o2)cc1 (stereo not given)	?	0%	-3%	5%	i	16µM*
c1ccc(C[C@H]2CNCCN2CCc2cccc3ccccc23)cc1	?	11µM*	?	6%	?	-70%
Cn1c(=S)c2[nH]c(SCCN)nc2n(C)c1=O	-7%	?	-8%	-3%	i	-28%
COc1ccc(-c2ccc(C(=O)NCc3ccccc3)c3occc23)c(C)c1	?	?	-20%	3%	i	-32%
COC(=O)[C@@H]1CCCN1C(=O)c1cnn(-c2nccc(-c3cc(C)sc3C)n2)c1C1CC1	.	.	.	.	i	.
COc1cc([N+](=O)[O-])ccc1NC(=O)CC1SC(=Nc2ccc(F)cc2)N(CCC2=CCCCC2)C1=O (stereo not given)	?	?	9%	0%	i	-20%
CCOC(=O)c1cccc(NC(=O)CN2C(=O)c3ccccc3Sc3ncccc32)c1	8%	-26%	-26%	2%	?	-26%
O=C1N(Cc2cccc(Cl)c2)C[C@@H]2C[C@@H](c3cccc4ncccc34)N3CCC[C@@]123	?	10µM*	-35%	7%	i	-23%
COc1cc(/C(C)=N\NC(N)=S)cc(OC)c1OC	-2%	-12%	-4%	13%	i	-2%
S=C(NCc1ccc(Cl)cc1)NC1CCN(Cc2ccccc2)CC1	?	3.5µM*	?	6%	i	-64%
CCCCCc1cc(=O)oc2c(C(CCN3CCCCC3)c3ccc4c(c3)OCO4)c(OC)cc(OC)c12 (stereo not given)	18µM*	-1%	32µM*	4%	18µM*	-93%
Cc1cc(C(=O)NNc2ccc(F)cc2F)no1	0%	2.8µM*	0%	0%	?	-50%
CSCC[C@H](NC(=O)[C@H](Cc1c[nH]c2ccccc12)NC(=O)CCNC(=O)OC(C)(C)C)C(=O)N[C@@H](CC(=O)O)C(=O)N[C@@H](Cc1ccccc1)C(N)=O	.	.	19%	.	i	.
O=C(NC(Cc1c[nH]c2ccccc12)C(=O)Nc1ccc(OC(F)(F)F)cc1)c1cccs1 (stereo not given)	?	?	181%[11.3 µM]	1%	i	11µM*
CN[C@@H]1[C@@H](O)[C@@H](O[C@@H]2[C@@H](O)[C@H](OC3OC(CN)=CCC3N)[C@@H](N)C[C@H]2N)OC[C@]1(C)O (stereo not given in full)	.	.	.	.	i	.
O=C(c1ccccc1)N1CCSc2sccc2C1=O	-9%	?	4.7µM*	-2%	i	-8%
O=C(N/N=C/c1cccnc1)c1cccc(Br)c1	7%	6%	-2%	-1%	i	-2%
CC(Sc1nnc(CN2CCCC2)n1Cc1ccccc1)C(=O)Nc1ccccc1 (stereo not given)	-6%	7.9µM*	6%	11%	i	-31%
CCc1ccc(-c2nc3c(=O)n(C)c(=O)nc-3n(CC)n2)cc1	0.89µM*	.	.	.	.	1.3µM*
COc1ccc(S(=O)(=O)N2CCCCCC2)cc1C(=O)N(C)Cc1ccc(C(C)(C)C)cc1	?	5.6µM*	?	8%	?	-27%
CCOc1ccc(CCNC(=O)CCc2c(C)nc3cc(-c4ccccc4OC)nn3c2C)cc1	?	4%	.	.	.	-17%
CC(C(Sc1ccccc1N)c1ccccc1)[N+](=O)[O-] (stereo not given)	?	9%	?	-2%	28µM*	-70%
CC[C@H](CO)Nc1nc(Nc2cccc(Cl)c2)c2ncn(C(C)C)c2n1	20µM*	?	?	-16%	16µM*	-50%
COc1ccccc1NC(=O)CSc1nc(-c2ccc(C(C)(C)C)cc2)c(C#N)c(=O)[nH]1	.	?	.	.	.	-94%
CCc1ccc(OCC(=O)N(Cc2ccc(C(C)C)cc2)C2CCS(=O)(=O)C2)cc1 (stereo not given)	?	?	?	.	?	-50%
SMILES	TGFb SMAD3 inh	GLP-1R inv ag	ATXN2 expr inh	GLP-1R agonist	ATXN viability	HepG2 tox
O=C(NC1CCCC1)C(c1ccccc1F)N(C(=O)Cc1cccs1)c1ccc2c(c1)OCCO2 (stereo not given)	-23%	10µM*	-22%	4%	i	-4%
COc1ccc(NC(=O)C(=O)NCC(c2cccnc2)N2CCc3ccccc3C2)cc1 (stereo not given)	?	?	.	.	.	-8%
CN(C)CCCN(C(=O)c1cc2cc([N+](=O)[O-])ccc2s1)c1nc2cc3c(cc2s1)OCCO3	?	?	?	-21%	20µM*	-98%
Fc1cc(F)cc(Nc2nc(Cl)nc(NC3CCCC3)n2)c1	?	.	?	-10%	25µM*	-60%
CCOc1ccc(C(=O)OCC(=O)N(Cc2ccccc2)Cc2ccccc2)cc1OC	-5%	10µM*	-3%	5%	i	1%
CC(C)NC(=O)N1CCC(n2nccc2NC(=O)CCOc2ccccc2)CC1	-22%	-25%	3%	-4%	i	-3%
Cc1ccc(-c2csc(N3CCN(CCCn4c(-c5ccncc5)nc5ccccc54)CC3)n2)cc1	7.1µM*	?	22µM*	-3%	.	-27%
O=C1c2ccccc2NC(c2ccccc2OCc2ccccc2)N1Cc1ccco1 (stereo not given)	?	.	.	.	.	-30%
Cc1cc(NC(=O)C(C)(C)C)cc(-c2nc3ncccc3o2)c1O	8%	38%	5%	.	i	13%
N#CCCCC#Cc1ccc2c(c1)COc1c3ccccc3nn1-2	-11%	2.5µM*	-27%	-4%	i	-27%
Cn1ccc2c(N3c4ccccc4CCc4ccccc43)cc3c(c21)C1CCC3O1 (stereo not given)	?	13%	-17%	-3%	i	7.1µM*
COc1cccc(CN2CCCC(c3nc(-c4ccncc4)ncc3-c3ccccc3C)C2)c1O (stereo not given)	.	.	.	.	i	.
Cc1cn2c(=O)c(S(=O)(=O)NCc3ccccc3Cl)c(C)nc2s1	26%	30%	.	.	.	9%
Cc1ccc2[nH]c3c(c2c1)CN(C(=O)CN1CCN(Cc2ccc4c(c2)OCO4)CC1)CC3	-6%	3.5µM*	-17%	-3%	?	-31%
N#CC(=C1C=CC(=NO)C(Cl)=C1)c1ccccc1	11µM*	-23%	0%	-3%	i	-62%
CC(C)n1cnc2c(NCc3ccccc3)cc(N[C@H](C)CO)cc21	?	?	1.1µM*	-11%	0.89µM*	0.63µM*
Cc1ccc(-n2c3c(cc(C(=O)Nc4ccccc4C(N)=O)c2=O)C(=O)CC(C)(C)C3)cc1	-1%	-3%	-5%	0%	i	-2%
CCC(COC)Oc1cc(NCc2ccccc2)c2ncn(C(C)C)c2c1 (stereo not given)	?	-3%	-3%	-6%	22µM*	-113%

Compound activity deposited in PubChem BioAssay by National Center for Advancing Translational Sciences (NCATS).
